Here are results for four sequences from PMC11006913.

Assay in all cases: PBM; 200 nM protein, PBS
Holding throughout (conditions): dsDNA, one strand shown

Assay [1] concerns the target HESX1 (Homo sapiens, UniProt Q9UBX0 95-180, R165K).
Assay [2] concerns the target HOXB4 (Homo sapiens, UniProt P17483 148-234).
The target in assay [3] is SHOX (Homo sapiens, UniProt O15266 103-189).
Assay [4] deals with HESX1 (Homo sapiens, UniProt Q9UBX0 95-180).
The target of the next assay is HOXA4 (Homo sapiens, UniProt Q00056 201-287, R217L).
The target of assay [5] is HOXB4 (Homo sapiens, UniProt P17483 148-234, V174I).
The target of assay [6] is ALX1 (Homo sapiens, UniProt Q15699 118-204, L144V).
For assay [7], the target named is ALX3 (Homo sapiens, UniProt O95076 139-225, N203Q).
In assay [8] the target is SHOX (Homo sapiens, UniProt O15266 103-189, R173C).
In assay [9] the target is ALX1 (Homo sapiens, UniProt Q15699 118-204, L144R).
For assay [10], the target named is ALX3 (Homo sapiens, UniProt O95076 139-225).
In assay [11] the target is PROP1 (Homo sapiens, UniProt O75360 56-141).
The target in assay [12] is HESX1 (Homo sapiens, UniProt Q9UBX0 95-180, R109Q).
Assay [13] has as its target PROP1 (Homo sapiens, UniProt O75360 56-141, R99H).
The target of assay [14] is ALX3 (Homo sapiens, UniProt O95076 139-225, L168Q).
For assay [15], the target named is HESX1 (Homo sapiens, UniProt Q9UBX0 95-180, P111T).
Assay [16] has as its target ALX3 (Homo sapiens, UniProt O95076 139-225, L168V).
Assay [17] addresses PROP1 (Homo sapiens, UniProt O75360 56-141, F88S).
Assay [18] deals with HESX1 (Homo sapiens, UniProt Q9UBX0 95-180, F115L).
Assay [19] deals with ALX3 (Homo sapiens, UniProt O95076 139-225, N203S).
Sequence of ALX3 (Homo sapiens, UniProt O95076 139-225, N203S) (O95076 139-225 N203S): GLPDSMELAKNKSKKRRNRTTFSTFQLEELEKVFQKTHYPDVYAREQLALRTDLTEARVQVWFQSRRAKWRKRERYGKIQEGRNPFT

Sequence of HOXB4 (Homo sapiens, UniProt P17483 148-234, V174I) (P17483 148-234 V174I): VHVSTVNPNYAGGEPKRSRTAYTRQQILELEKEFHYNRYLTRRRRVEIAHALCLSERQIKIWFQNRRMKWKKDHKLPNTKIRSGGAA
Sequence of ALX3 (Homo sapiens, UniProt O95076 139-225, L168Q) (O95076 139-225 L168Q): as the sequence (O95076 139-225 N203S) above, with L30Q, S65N counted along it
Sequence of PROP1 (Homo sapiens, UniProt O75360 56-141, F88S) (O75360 56-141 F88S): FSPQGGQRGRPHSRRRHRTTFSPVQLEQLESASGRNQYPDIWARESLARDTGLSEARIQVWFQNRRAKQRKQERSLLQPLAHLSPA
Sequence of ALX3 (Homo sapiens, UniProt O95076 139-225, N203Q) (O95076 139-225 N203Q): as the sequence (O95076 139-225 N203S) above, with S65Q counted along it
Sequence of PROP1 (Homo sapiens, UniProt O75360 56-141, R99H) (O75360 56-141 R99H): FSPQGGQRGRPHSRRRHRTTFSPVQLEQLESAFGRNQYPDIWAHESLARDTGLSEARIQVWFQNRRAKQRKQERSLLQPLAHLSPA
Sequence of ALX1 (Homo sapiens, UniProt Q15699 118-204, L144R) (Q15699 118-204 L144R): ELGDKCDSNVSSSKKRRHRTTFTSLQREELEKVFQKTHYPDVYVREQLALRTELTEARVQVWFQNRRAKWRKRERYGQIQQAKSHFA
Sequence of HESX1 (Homo sapiens, UniProt Q9UBX0 95-180, R109Q) (Q9UBX0 95-180 R109Q): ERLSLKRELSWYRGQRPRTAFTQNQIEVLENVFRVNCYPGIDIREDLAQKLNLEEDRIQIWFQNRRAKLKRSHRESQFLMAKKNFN
Sequence of ALX3 (Homo sapiens, UniProt O95076 139-225) (O95076 139-225): as the sequence (O95076 139-225 N203S) above, with S65N counted along it
Sequence of PROP1 (Homo sapiens, UniProt O75360 56-141) (O75360 56-141): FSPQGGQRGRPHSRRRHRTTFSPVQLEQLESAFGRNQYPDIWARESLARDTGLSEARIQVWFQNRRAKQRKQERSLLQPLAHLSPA
Sequence of HESX1 (Homo sapiens, UniProt Q9UBX0 95-180, R165K) (Q9UBX0 95-180 R165K): as the sequence (Q9UBX0 95-180 R109Q) above, with Q15R, R71K counted along it
Sequence of HOXA4 (Q00056 201-287 R217L): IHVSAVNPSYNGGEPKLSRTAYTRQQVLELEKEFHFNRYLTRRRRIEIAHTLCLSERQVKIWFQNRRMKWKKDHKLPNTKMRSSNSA
Sequence of ALX1 (Homo sapiens, UniProt Q15699 118-204, L144V) (Q15699 118-204 L144V): as the sequence (Q15699 118-204 L144R) above, with R27V counted along it
Sequence of ALX3 (Homo sapiens, UniProt O95076 139-225, L168V) (O95076 139-225 L168V): as the sequence (O95076 139-225 N203S) above, with L30V, S65N counted along it
Sequence of SHOX (Homo sapiens, UniProt O15266 103-189, R173C) (O15266 103-189 R173C): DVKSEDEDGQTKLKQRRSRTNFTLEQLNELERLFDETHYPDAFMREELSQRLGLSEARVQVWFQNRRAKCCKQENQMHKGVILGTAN
Sequence of HESX1 (Homo sapiens, UniProt Q9UBX0 95-180) (Q9UBX0 95-180): as the sequence (Q9UBX0 95-180 R109Q) above, with Q15R counted along it
Sequence of HESX1 (Homo sapiens, UniProt Q9UBX0 95-180, F115L) (Q9UBX0 95-180 F115L): as the sequence (Q9UBX0 95-180 R109Q) above, with Q15R, F21L counted along it
Sequence of HESX1 (Homo sapiens, UniProt Q9UBX0 95-180, P111T) (Q9UBX0 95-180 P111T): as the sequence (Q9UBX0 95-180 R109Q) above, with Q15R, P17T counted along it
Sequence of SHOX (Homo sapiens, UniProt O15266 103-189) (O15266 103-189): as the sequence (O15266 103-189 R173C) above, with C71R counted along it
Sequence of HOXB4 (Homo sapiens, UniProt P17483 148-234) (P17483 148-234): as the sequence (P17483 148-234 V174I) above, with I27V counted along it

On to CTTAATTA, for which the binding signal with HESX1 [1] is 13.6 upbm affinity estimate (log intensity, higher = more binding, comparable within an allelic series); with HOXB4 [2], 13.5 upbm affinity estimate (log intensity, higher = more binding, comparable within an allelic series); in the assay with SHOX [3], 13.2 upbm affinity estimate (log intensity, higher = more binding, comparable within an allelic series); with HESX1 [4], 13.4 upbm affinity estimate (log intensity, higher = more binding, comparable within an allelic series); with HOXA4 it was 13.1 upbm affinity estimate (log intensity, higher = more binding, comparable within an allelic series); with HOXB4 [5], 14.2 upbm affinity estimate (log intensity, higher = more binding, comparable within an allelic series). Also, the binding signal with ALX1 [6] is 12.3 upbm affinity estimate (log intensity, higher = more binding, comparable within an allelic series); in the assay with ALX3 [7] it was 8.7 upbm affinity estimate (log intensity, higher = more binding, comparable within an allelic series); with SHOX [8], 10.8 upbm affinity estimate (log intensity, higher = more binding, comparable within an allelic series); with ALX1 [9], 11.9 upbm affinity estimate (log intensity, higher = more binding, comparable within an allelic series); in the assay with ALX3 [10], 12.9 upbm affinity estimate (log intensity, higher = more binding, comparable within an allelic series); in the assay with PROP1 [11] it was 12.1 upbm affinity estimate (log intensity, higher = more binding, comparable within an allelic series). The binding signal with HESX1 [12] is 10.5 upbm affinity estimate (log intensity, higher = more binding, comparable within an allelic series); with PROP1 [13], 12.1 upbm affinity estimate (log intensity, higher = more binding, comparable within an allelic series); with ALX3 [14], 11.4 upbm affinity estimate (log intensity, higher = more binding, comparable within an allelic series); in the assay with HESX1 [15] it was 12.3 upbm affinity estimate (log intensity, higher = more binding, comparable within an allelic series); in the assay with ALX3 [16] it was 11.1 upbm affinity estimate (log intensity, higher = more binding, comparable within an allelic series); with PROP1 [17], 8.21 upbm affinity estimate (log intensity, higher = more binding, comparable within an allelic series). The binding signal with HESX1 [18] was 8.38 upbm affinity estimate (log intensity, higher = more binding, comparable within an allelic series); in the assay with ALX3 [19], 8.85 upbm affinity estimate (log intensity, higher = more binding, comparable within an allelic series).
For ATTAATTA, the binding signal with HESX1 [1] was 14 upbm affinity estimate (log intensity, higher = more binding, comparable within an allelic series); in the assay with HOXB4 [2], 13.7 upbm affinity estimate (log intensity, higher = more binding, comparable within an allelic series); in the assay with SHOX [3] it was 13.3 upbm affinity estimate (log intensity, higher = more binding, comparable within an allelic series); with HESX1 [4], 13.8 upbm affinity estimate (log intensity, higher = more binding, comparable within an allelic series); with HOXA4 it was 13.4 upbm affinity estimate (log intensity, higher = more binding, comparable within an allelic series); in the assay with HOXB4 [5], 14.4 upbm affinity estimate (log intensity, higher = more binding, comparable within an allelic series). In addition, the binding signal with ALX1 [6] is 12.5 upbm affinity estimate (log intensity, higher = more binding, comparable within an allelic series); in the assay with ALX3 [7] it was 8.67 upbm affinity estimate (log intensity, higher = more binding, comparable within an allelic series); in the assay with SHOX [8], 10.8 upbm affinity estimate (log intensity, higher = more binding, comparable within an allelic series); with ALX1 [9] it was 12.1 upbm affinity estimate (log intensity, higher = more binding, comparable within an allelic series); in the assay with ALX3 [10], 13.2 upbm affinity estimate (log intensity, higher = more binding, comparable within an allelic series); with PROP1 [11] it was 12.3 upbm affinity estimate (log intensity, higher = more binding, comparable within an allelic series). Further, the binding signal was 11 upbm affinity estimate (log intensity, higher = more binding, comparable within an allelic series) with HESX1 [12]; 12.5 upbm affinity estimate (log intensity, higher = more binding, comparable within an allelic series) in the assay with PROP1 [13]; 11.6 upbm affinity estimate (log intensity, higher = more binding, comparable within an allelic series) in the assay with ALX3 [14]; 12.5 upbm affinity estimate (log intensity, higher = more binding, comparable within an allelic series) in the assay with HESX1 [15]; 11.5 upbm affinity estimate (log intensity, higher = more binding, comparable within an allelic series) with ALX3 [16]; 8.37 upbm affinity estimate (log intensity, higher = more binding, comparable within an allelic series) with PROP1 [17]. The binding signal in the assay with HESX1 [18] was 8.72 upbm affinity estimate (log intensity, higher = more binding, comparable within an allelic series); with ALX3 [19] it was 8.88 upbm affinity estimate (log intensity, higher = more binding, comparable within an allelic series).
In the case of GTTAATTA, the binding signal with HESX1 [1] is 13.7 upbm affinity estimate (log intensity, higher = more binding, comparable within an allelic series); with HOXB4 [2], 13.5 upbm affinity estimate (log intensity, higher = more binding, comparable within an allelic series); in the assay with SHOX [3], 13.1 upbm affinity estimate (log intensity, higher = more binding, comparable within an allelic series); with HESX1 [4], 13.6 upbm affinity estimate (log intensity, higher = more binding, comparable within an allelic series); in the assay with HOXA4, 13.2 upbm affinity estimate (log intensity, higher = more binding, comparable within an allelic series); with HOXB4 [5], 14.3 upbm affinity estimate (log intensity, higher = more binding, comparable within an allelic series). Further, the binding signal in the assay with ALX1 [6] is 12.3 upbm affinity estimate (log intensity, higher = more binding, comparable within an allelic series); with ALX3 [7] it was 8.67 upbm affinity estimate (log intensity, higher = more binding, comparable within an allelic series); with SHOX [8], 10.7 upbm affinity estimate (log intensity, higher = more binding, comparable within an allelic series); with ALX1 [9] it was 12 upbm affinity estimate (log intensity, higher = more binding, comparable within an allelic series); with ALX3 [10], 13 upbm affinity estimate (log intensity, higher = more binding, comparable within an allelic series); with PROP1 [11], 12.1 upbm affinity estimate (log intensity, higher = more binding, comparable within an allelic series). For the same sequence, the binding signal is 10.5 upbm affinity estimate (log intensity, higher = more binding, comparable within an allelic series) in the assay with HESX1 [12]; 12.1 upbm affinity estimate (log intensity, higher = more binding, comparable within an allelic series) in the assay with PROP1 [13]; 11.5 upbm affinity estimate (log intensity, higher = more binding, comparable within an allelic series) in the assay with ALX3 [14]; 12.3 upbm affinity estimate (log intensity, higher = more binding, comparable within an allelic series) with HESX1 [15]; 11.2 upbm affinity estimate (log intensity, higher = more binding, comparable within an allelic series) with ALX3 [16]; 8.2 upbm affinity estimate (log intensity, higher = more binding, comparable within an allelic series) with PROP1 [17]. Also, the binding signal was 8.41 upbm affinity estimate (log intensity, higher = more binding, comparable within an allelic series) in the assay with HESX1 [18] and 8.84 upbm affinity estimate (log intensity, higher = more binding, comparable within an allelic series) with ALX3 [19].
ATTAATTG: the binding signal with HESX1 [1] is 13 upbm affinity estimate (log intensity, higher = more binding, comparable within an allelic series); with HOXB4 [2] it was 13.4 upbm affinity estimate (log intensity, higher = more binding, comparable within an allelic series); with SHOX [3] it was 12.3 upbm affinity estimate (log intensity, higher = more binding, comparable within an allelic series); in the assay with HESX1 [4], 12.9 upbm affinity estimate (log intensity, higher = more binding, comparable within an allelic series); in the assay with HOXA4 it was 12.5 upbm affinity estimate (log intensity, higher = more binding, comparable within an allelic series); with HOXB4 [5], 14.2 upbm affinity estimate (log intensity, higher = more binding, comparable within an allelic series). The binding signal in the assay with ALX1 [6] is 12.1 upbm affinity estimate (log intensity, higher = more binding, comparable within an allelic series); with ALX3 [7], 8.48 upbm affinity estimate (log intensity, higher = more binding, comparable within an allelic series); with SHOX [8], 9.84 upbm affinity estimate (log intensity, higher = more binding, comparable within an allelic series); with ALX1 [9] it was 11.7 upbm affinity estimate (log intensity, higher = more binding, comparable within an allelic series); in the assay with ALX3 [10], 12.7 upbm affinity estimate (log intensity, higher = more binding, comparable within an allelic series); with PROP1 [11] it was 11.7 upbm affinity estimate (log intensity, higher = more binding, comparable within an allelic series). Moreover, the binding signal was 9.92 upbm affinity estimate (log intensity, higher = more binding, comparable within an allelic series) in the assay with HESX1 [12]; 12 upbm affinity estimate (log intensity, higher = more binding, comparable within an allelic series) with PROP1 [13]; 11 upbm affinity estimate (log intensity, higher = more binding, comparable within an allelic series) with ALX3 [14]; 11.6 upbm affinity estimate (log intensity, higher = more binding, comparable within an allelic series) in the assay with HESX1 [15]; 10.5 upbm affinity estimate (log intensity, higher = more binding, comparable within an allelic series) with ALX3 [16]; 8 upbm affinity estimate (log intensity, higher = more binding, comparable within an allelic series) with PROP1 [17]. In addition, the binding signal is 8.15 upbm affinity estimate (log intensity, higher = more binding, comparable within an allelic series) with HESX1 [18] and 8.67 upbm affinity estimate (log intensity, higher = more binding, comparable within an allelic series) with ALX3 [19].
